Pf apPOL inh – Pf-apPOL inhibitors, biochemical, fluorescence | AID 1794808, 2022 | inhibition, % at 10 µM | Recombinant Pf-apPOL, molecular beacon fluorescence, 1.5 h | 210,000 compounds, 0.25% hits | Plasmodium falciparum apicoplast DNA polymerase (apPOL)
mHTT-CaM PPI inh – mutant huntingtin-calmodulin interaction inhibitors – biochemical, AlphaScreen, primary screen | P42858 | AlphaScreen His-mHTT/GST-CaM binding, luminescence | inhibition, % at 15 µM | 190,000 compounds, 3.6% hits | AID 1671202, 2021
Target sequence (P42858 whole entry, looked up, change not shown): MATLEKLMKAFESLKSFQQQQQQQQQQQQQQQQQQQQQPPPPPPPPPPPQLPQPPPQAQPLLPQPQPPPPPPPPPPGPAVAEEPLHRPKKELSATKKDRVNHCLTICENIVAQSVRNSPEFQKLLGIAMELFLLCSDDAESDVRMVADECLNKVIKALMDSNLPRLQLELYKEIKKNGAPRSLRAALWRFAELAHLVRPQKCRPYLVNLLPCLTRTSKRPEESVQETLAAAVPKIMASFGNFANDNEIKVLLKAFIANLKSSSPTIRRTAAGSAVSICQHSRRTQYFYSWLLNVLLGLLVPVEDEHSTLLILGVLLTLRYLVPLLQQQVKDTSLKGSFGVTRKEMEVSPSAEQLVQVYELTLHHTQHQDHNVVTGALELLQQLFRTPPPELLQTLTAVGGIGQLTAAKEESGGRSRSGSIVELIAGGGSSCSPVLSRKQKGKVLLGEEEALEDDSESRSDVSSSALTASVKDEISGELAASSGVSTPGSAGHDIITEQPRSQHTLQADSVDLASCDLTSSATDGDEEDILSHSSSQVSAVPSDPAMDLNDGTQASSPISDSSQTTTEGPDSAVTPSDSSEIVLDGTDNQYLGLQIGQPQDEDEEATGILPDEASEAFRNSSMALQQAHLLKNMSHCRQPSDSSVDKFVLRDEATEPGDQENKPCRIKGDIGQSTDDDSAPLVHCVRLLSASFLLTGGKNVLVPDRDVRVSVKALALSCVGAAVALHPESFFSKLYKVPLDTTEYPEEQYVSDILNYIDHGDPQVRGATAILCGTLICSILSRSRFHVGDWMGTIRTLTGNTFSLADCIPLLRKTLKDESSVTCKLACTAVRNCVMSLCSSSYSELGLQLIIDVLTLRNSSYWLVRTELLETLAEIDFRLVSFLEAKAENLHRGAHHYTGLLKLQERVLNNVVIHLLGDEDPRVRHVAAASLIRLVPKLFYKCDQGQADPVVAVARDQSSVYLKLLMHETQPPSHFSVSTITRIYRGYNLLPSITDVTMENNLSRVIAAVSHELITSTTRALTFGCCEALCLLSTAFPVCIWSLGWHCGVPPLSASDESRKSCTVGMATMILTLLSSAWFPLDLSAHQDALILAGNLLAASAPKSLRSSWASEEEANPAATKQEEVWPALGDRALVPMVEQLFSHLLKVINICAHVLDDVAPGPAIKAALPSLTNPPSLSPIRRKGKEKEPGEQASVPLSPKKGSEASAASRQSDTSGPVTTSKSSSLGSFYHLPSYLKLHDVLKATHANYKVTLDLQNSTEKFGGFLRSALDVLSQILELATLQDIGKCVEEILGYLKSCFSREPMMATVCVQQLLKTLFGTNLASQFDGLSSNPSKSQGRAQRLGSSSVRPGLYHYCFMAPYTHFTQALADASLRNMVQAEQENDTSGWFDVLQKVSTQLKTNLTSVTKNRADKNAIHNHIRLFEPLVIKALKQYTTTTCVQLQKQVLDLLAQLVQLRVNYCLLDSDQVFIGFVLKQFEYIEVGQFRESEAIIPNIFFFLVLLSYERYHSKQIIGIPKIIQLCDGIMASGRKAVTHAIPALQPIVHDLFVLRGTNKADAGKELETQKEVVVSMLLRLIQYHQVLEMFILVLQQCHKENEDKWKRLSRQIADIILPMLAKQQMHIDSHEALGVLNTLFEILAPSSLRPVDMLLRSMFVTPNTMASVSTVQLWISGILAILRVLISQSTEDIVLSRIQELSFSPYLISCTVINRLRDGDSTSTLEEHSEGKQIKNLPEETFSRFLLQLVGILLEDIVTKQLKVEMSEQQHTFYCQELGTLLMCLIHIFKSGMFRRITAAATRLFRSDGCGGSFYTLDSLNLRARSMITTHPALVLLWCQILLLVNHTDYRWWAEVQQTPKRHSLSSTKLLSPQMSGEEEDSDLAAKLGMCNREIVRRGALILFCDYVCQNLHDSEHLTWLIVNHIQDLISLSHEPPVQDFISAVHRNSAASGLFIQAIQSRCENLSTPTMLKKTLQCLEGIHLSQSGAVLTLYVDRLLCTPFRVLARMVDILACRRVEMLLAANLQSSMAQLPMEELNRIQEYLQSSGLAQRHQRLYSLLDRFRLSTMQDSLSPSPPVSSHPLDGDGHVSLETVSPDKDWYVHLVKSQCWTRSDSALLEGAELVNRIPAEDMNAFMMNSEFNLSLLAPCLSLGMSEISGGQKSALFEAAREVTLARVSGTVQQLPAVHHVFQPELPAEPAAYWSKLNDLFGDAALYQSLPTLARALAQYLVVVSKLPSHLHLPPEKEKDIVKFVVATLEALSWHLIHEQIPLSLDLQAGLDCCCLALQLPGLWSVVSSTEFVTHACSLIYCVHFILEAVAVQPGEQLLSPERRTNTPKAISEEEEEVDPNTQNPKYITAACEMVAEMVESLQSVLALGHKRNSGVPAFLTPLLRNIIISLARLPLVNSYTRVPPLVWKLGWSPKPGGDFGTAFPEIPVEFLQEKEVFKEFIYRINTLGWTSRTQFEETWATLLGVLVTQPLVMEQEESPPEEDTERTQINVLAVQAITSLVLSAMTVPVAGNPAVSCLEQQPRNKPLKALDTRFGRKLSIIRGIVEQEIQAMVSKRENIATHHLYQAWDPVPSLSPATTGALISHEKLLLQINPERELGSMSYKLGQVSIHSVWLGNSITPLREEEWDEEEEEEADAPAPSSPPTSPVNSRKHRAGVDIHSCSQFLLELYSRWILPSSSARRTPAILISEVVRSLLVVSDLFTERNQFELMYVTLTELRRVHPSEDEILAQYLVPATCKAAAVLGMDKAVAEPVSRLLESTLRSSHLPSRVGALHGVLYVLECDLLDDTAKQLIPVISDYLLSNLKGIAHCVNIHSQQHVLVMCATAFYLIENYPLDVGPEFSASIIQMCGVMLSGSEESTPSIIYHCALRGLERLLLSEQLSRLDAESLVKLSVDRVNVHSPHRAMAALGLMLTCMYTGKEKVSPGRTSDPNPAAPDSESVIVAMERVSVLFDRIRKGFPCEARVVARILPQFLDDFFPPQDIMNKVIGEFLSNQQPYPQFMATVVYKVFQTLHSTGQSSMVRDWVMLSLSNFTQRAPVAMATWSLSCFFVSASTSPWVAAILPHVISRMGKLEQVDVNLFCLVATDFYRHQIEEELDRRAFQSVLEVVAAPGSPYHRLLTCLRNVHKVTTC
Hits are given with their value. Most compounds without a hit are left out; they make up all but 3.6% or so of the library. Cut-off read from the data, not from the text of the source: active = inhibition above about 50%; inactive = the rest.

How did COc1cc(OC)c2c(-c3ccccc3)cc(=O)oc2c1C(CC(=O)N1CCN(c2ccccc2)CC1)c1ccc(N(C)C)cc1 (configuration not stated) do in these assays?
Pf apPOL inh: inactive; mHTT-CaM PPI inh: 58

How did COc1ccc(N=Cc2ccc(O)c3c2OC(N)=C(C#N)C3c2cccc([N+](=O)[O-])c2)cc1 (configuration not stated) do in these assays?
Pf apPOL inh: inactive; mHTT-CaM PPI inh: 99.0

What do the screens show for `Cc1nc(Oc2ccc(F)cc2)c(C(=O)N2CCOCC2)c(C)c1Cl`?
Pf apPOL inh: inactive; mHTT-CaM PPI inh: inactive

How did Cc1nnc(C)c2c(C)n(-c3ccc(N)cc3)c(C)c12 do in these assays?
Pf apPOL inh: inactive; mHTT-CaM PPI inh: 55

Results for O=C(c1cc(F)cc(F)c1)N1CCC(CCOc2ccccc2F)CC1 ?
Pf apPOL inh: inactive; mHTT-CaM PPI inh: inactive

How did N#CC1=C(N)Oc2cc(N)ccc2C1c1ccc(Cl)c(Cl)c1 (configuration not stated) do in these assays?
Pf apPOL inh: inactive; mHTT-CaM PPI inh: 75

Results for O=[N+]([O-])c1ccccc1/C=C/CN1CCN(c2cccc(Cl)c2)CC1 ?
Pf apPOL inh: inactive; mHTT-CaM PPI inh: 59.3

How did COc1nc(-c2cccs2)cc(-c2ccc(C)cc2)c1C#N do in these assays?
Pf apPOL inh: 53; mHTT-CaM PPI inh: inactive

How did CC1Cc2cc(/C=C3/N=C(c4ccccc4Cl)OC3=O)ccc2O1 (configuration not stated) do in these assays?
Pf apPOL inh: inactive; mHTT-CaM PPI inh: inactive

What do the screens show for `COc1ccc(CN(CCC(C)C)S(=O)(=O)c2ccccc2Br)c(OC)c1`?
Pf apPOL inh: inactive; mHTT-CaM PPI inh: inactive

What do the screens show for `c1ccc(Nc2nc(-c3ccc4c(c3)OCO4)cs2)nc1`?
Pf apPOL inh: inactive; mHTT-CaM PPI inh: inactive

Results for O=C(O)C1CSC(c2cccc(OCc3ccc(Cl)cc3Cl)c2)N1 (configuration not stated) ?
Pf apPOL inh: inactive; mHTT-CaM PPI inh: inactive

Results for O=C1C(=O)N(Cc2ccc(Br)cc2)c2ccc([N+](=O)[O-])cc21 ?
Pf apPOL inh: inactive; mHTT-CaM PPI inh: inactive

What do the screens show for `CCOc1ccc(N2C(=O)CCC2(C)C(=O)NCCCOC)cc1` (configuration not stated)?
Pf apPOL inh: inactive; mHTT-CaM PPI inh: inactive

Results for NC(N)=Nc1nc(-c2ccccc2)c2ccccc2n1 ?
Pf apPOL inh: inactive; mHTT-CaM PPI inh: 73

Results for COc1ccc(NC(=O)c2ccc(OC)c([N+](=O)[O-])c2)cc1OC ?
Pf apPOL inh: inactive; mHTT-CaM PPI inh: inactive

How did CC(C)C(=O)NC(c1ccco1)c1cc(Cl)c2cccnc2c1O (configuration not stated) do in these assays?
Pf apPOL inh: inactive; mHTT-CaM PPI inh: inactive

How did O=C(NCCCN1CCCCC1)c1ccc(N2CCNC(c3ccccc3)C2)nc1 (configuration not stated) do in these assays?
Pf apPOL inh: inactive; mHTT-CaM PPI inh: inactive

Results for CC1C(=O)N(Cc2cn(CCC3OCCCO3)nn2)CCS(=O)(=O)N1Cc1ccc(-c2ccncc2)cc1 (configuration not stated) ?
Pf apPOL inh: inactive; mHTT-CaM PPI inh: inactive

Results for CCOc1cccc(C2Oc3ccccc3C3CC(c4cccs4)=NN32)c1O (configuration not stated) ?
Pf apPOL inh: inactive; mHTT-CaM PPI inh: 50

How did CC(C)CC1C(=O)N(Cc2cn(CCC3OCCCO3)nn2)CCS(=O)(=O)N1Cc1ccc(-c2cccc(N(C)C)c2)cc1 (configuration not stated) do in these assays?
Pf apPOL inh: inactive; mHTT-CaM PPI inh: 69

How did C=CCn1c(SCC(=O)c2cc(C)n(CCOC)c2C)nc2sc3c(c2c1=O)CCCC3 do in these assays?
Pf apPOL inh: inactive; mHTT-CaM PPI inh: inactive

Results for CNc1ccc([N+](=O)[O-])cc1-n1cc2c(c1-c1ccccc1)c(=O)n(C)c(=O)n2C ?
Pf apPOL inh: 65; mHTT-CaM PPI inh: inactive

Results for CCCC(=O)Nc1ccc(NC(=O)COc2ccccc2C)cc1 ?
Pf apPOL inh: inactive; mHTT-CaM PPI inh: inactive

How did Cc1ccccc1NC(=O)N1CCC2(CC1)Nc1ccccc1-n1cccc12 do in these assays?
Pf apPOL inh: inactive; mHTT-CaM PPI inh: inactive

How did Cc1cccc(NC(=O)N2CCCC(CCC(=O)NC3CCCCC3)C2)c1 (configuration not stated) do in these assays?
Pf apPOL inh: inactive; mHTT-CaM PPI inh: inactive

What do the screens show for `CCOc1ccc(S(=O)(=O)Nc2cnc3ccccc3c2)cc1`?
Pf apPOL inh: inactive; mHTT-CaM PPI inh: inactive

Results for CCC(=O)N1CCc2sc(C(=O)N3CCN(c4cccc(Cl)c4)CC3)cc2C1 ?
Pf apPOL inh: inactive; mHTT-CaM PPI inh: inactive

What do the screens show for `O=C(CCCc1ccccc1)N1CCCn2nc(-c3cccs3)cc2C1`?
Pf apPOL inh: inactive; mHTT-CaM PPI inh: inactive

Results for Cc1ccccc1C(=O)N1CCCN(C2CCN(Cc3ccccc3)C2=O)CC1 (configuration not stated) ?
Pf apPOL inh: inactive; mHTT-CaM PPI inh: inactive

How did OC(C#CC(O)(c1ccccc1)c1ccccc1)c1cccs1 (configuration not stated) do in these assays?
Pf apPOL inh: inactive; mHTT-CaM PPI inh: inactive

What do the screens show for `O=C(NCc1cccc(Cl)c1)c1cc2n(n1)CCCN(Cc1ccc(F)cc1)C2=O`?
Pf apPOL inh: inactive; mHTT-CaM PPI inh: inactive

Results for O=C(O)c1ccccc1Nc1cc(N2CCOCC2)c2noc3c2c1C(=O)c1ccccc1-3 ?
Pf apPOL inh: inactive; mHTT-CaM PPI inh: inactive

Results for CC(=O)Nc1ccc(-c2noc(C3CCN(C(=O)c4ccc(C)c(F)c4)CC3)n2)cc1 ?
Pf apPOL inh: inactive; mHTT-CaM PPI inh: inactive

What do the screens show for `CSc1ccccc1-c1nnc(NC(=O)c2ccc(S(=O)(=O)N3CCCC3)cc2)o1`?
Pf apPOL inh: inactive; mHTT-CaM PPI inh: inactive

Source: PubChem BioAssay (University of Kansas High Throughput Screening Laboratory)
